High-throughput results from PubChem.
RGS4 inhibitor: blocks human RGS4-accelerated GTP hydrolysis | Transcreener GDP fluorescence polarization, RGS4-accelerated GTP hydrolysis | 390,000 tested, 0.039% active | Potency, µM (highest dose often 114 µM), for inactives: top-dose activity change, negative = inhibition, usual class: inhibitors; also: potency is read from the fitted curve at half-maximal effect; % is scaled to controls: 0 for no effect and ±100 for the full control effect; nearly all actives have a fitted effect of over 75% in size
Target sequence (P49798 whole entry, looked up): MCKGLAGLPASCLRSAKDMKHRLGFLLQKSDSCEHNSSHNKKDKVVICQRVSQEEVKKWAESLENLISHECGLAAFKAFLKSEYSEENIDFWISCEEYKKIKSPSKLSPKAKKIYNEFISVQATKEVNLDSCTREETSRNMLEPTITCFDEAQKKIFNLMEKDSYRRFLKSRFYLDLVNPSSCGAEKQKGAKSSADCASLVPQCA
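MLSMR compounds (23 nl, pin-transferred) preincubated 10 min at room temperature with a 500nM (2x) first reagent, then RGS4 at 900nM (2x) plus Transcreener GDP mix added; fluorescence polarization (620/688 nm) read before and after 90 min at 30 °C.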
BRCA1 expr act: BRCA1 expression activation | MCF7-BRCA1-FFLuc reporter, luminescence, 48 h; response scale: scaled: vehicle 0%, 10 µM genistein 100% | Potency, µM (titrated, usually from 46.1 µM), without a hit: at the highest dose activation, most hits filed as activators | 380,000 tested, 1.1% active | AID 624202; also: potency is read from the fitted curve at half-maximal effect; nearly all actives have a fitted effect of over 80% in size
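Using MCF7 cells harboring a BRCA1 firefly luciferase reporter, plated 2 h before compound pinning, the screen measured luminescence after 48 h incubation. Responses were normalized to DMSO and 10 microM genistein, then fitted for concentration-effect.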
B2AR arrestin: recruits beta-arrestin to the human beta2-adrenergic receptor; P07550; beta-arrestin recruitment to beta2AR, cell-based reporter; Potency, µM (highest dose often 46.1 µM), without a hit: top-dose activation, most hits filed as activators; 330,000 tested, 0.02% active; AID 492947;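 also: potency is read from the fitted curve at half-maximal effect; 0% = DMSO controls and full agonism = EC100 isoproterenol or metaproterenol; nearly all actives have a fitted effect of over 65% in size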
PTHR1 agonist: PTHR1 (human) receptor agonism | Q03431 | HEK293 GP2 PTHR1 cells, GloSensor cAMP luminescence, 1 h | Potency, µM (titrated, usually from 115 µM), for the others: top-dose activation, most hits filed as activators | 410,000 tested, 0.075% active; also: potency is read from the fitted curve at half-maximal effect; nearly all actives have a fitted effect of over 55% in size
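HEK-293-derived GP2 cells expressing PTHR1 and a GloSensor cAMP reporter, 3,000/well, plated overnight, given luciferin plus IBMX (each 0.5 mM as added) for 1 h at 37 °C, then compound for 1 h at 37 °C. Luminescence was read after 15 min at room temperature.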
DRD3 agonist: D3 dopamine receptor (human) agonism; D3R DiscoveRx beta-arrestin cells, luminescence, 90 min; max activation, %; 410,000 tested, 0.58% active; AID 652048; in the data active = max activation above about 30%; also: 0% is about no effect
Target sequence (P35462 whole entry, looked up): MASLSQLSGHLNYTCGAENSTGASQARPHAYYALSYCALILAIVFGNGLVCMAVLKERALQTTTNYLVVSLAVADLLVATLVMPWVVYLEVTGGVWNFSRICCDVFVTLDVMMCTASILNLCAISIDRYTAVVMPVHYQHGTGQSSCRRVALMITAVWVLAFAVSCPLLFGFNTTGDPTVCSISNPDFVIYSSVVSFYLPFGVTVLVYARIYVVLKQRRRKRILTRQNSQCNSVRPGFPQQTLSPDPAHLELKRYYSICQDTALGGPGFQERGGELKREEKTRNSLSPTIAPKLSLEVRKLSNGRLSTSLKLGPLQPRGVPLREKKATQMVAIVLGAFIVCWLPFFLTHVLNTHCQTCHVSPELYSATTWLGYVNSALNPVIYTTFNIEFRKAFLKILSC
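Agonist mode: compounds and dopamine controls were applied to plated cells for 90 min at 37 degrees C after an overnight attachment at 1500 cells/well. Luminescent read-out followed 30 - 60 minutes at room temperature with DiscoveRx detection reagent.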
DRD3 antagonist: D3 dopamine receptor (human) antagonism; D3R cells, DiscoveRx beta-arrestin luminescence, antagonist mode; stronger effect = lower value; 360,000 tested, 2.5% active; max response, negative = inhibition, %; AID 652054; in the data active = max response below about -50%; inconclusive = no clear call, values can overlap the other calls; also: % is scaled to controls: 0 for no effect and ±100 for the full control effect
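Cells expressing the human receptor were seeded at 1500 cells/well, incubated overnight at 37 degrees C in 5% CO2, then exposed to library compounds with dopamine controls for 90 minutes at 37 degrees C before luminescent detection.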
An asterisk follows results filed as active; i = inactive; ? = inconclusive; . = not tested or not shown; [ ] = remark or other dose. A selection: hits, their analogues and other compounds. The true share with any hit is near 3.7%. Unless noted, calls follow the shape of the dose curve; as a rule, active = well fitted curve in the direction sought with a large enough effect; inconclusive = small, poorly fitted or top-dose-only effect, or another doubt; inactive = no such curve, though single readings can be large; an effect the other way counts as inactive or inconclusive.

SMILES	RGS4 inhibitor	BRCA1 expr act	B2AR arrestin	PTHR1 agonist	DRD3 agonist	DRD3 antagonist
OCC1(CCc2ccccc2)CCCN(CCCc2ccccc2)C1 (stereo not drawn)	7%	0%	0%	i	-22	-70*
COc1cccc(NC(=O)NCCCN2CCN(c3ccc(F)cc3)CC2)c1	-25%	-10%	1%	i	-30	-56*
COc1ccc(C)cc1NC(=O)c1ccc(CN2CCc3ccccc3C2)cc1	-10%[56.9 µM]	-31%	0%	-9%	-19	-69*
COc1cc2nc(NC3CCN(Cc4ccccc4)CC3)nc(N3CCCN(C)CC3)c2cc1OC	.	-35%	.	.	.	.
O=C(Nc1cccc(CNCCc2c[nH]c3ccccc23)c1)c1ccccc1Cl	-21%	-50%	-1%	-33%	-13	-96*
O=C1CCCC(O)=C1C(C#Cc1ccccc1)C1=C(O)CCCC1=O	?	-56%	0%	-25%	-5	-61*
CCn1c2ccccc2c2cc(NC(=O)N3CCOCC3)ccc21	-33%	11µM*	0%	i	-3	3
O=C1CCCN1c1ccc(CNS(=O)(=O)c2ccc(F)cc2)cc1	4%	15%	-1%	i	0	-57*
CCOc1ccc(/C=C(\C#N)c2nc(-c3cc4ccccc4oc3=O)cs2)c(OCC)c1	4%	.	.	-19%	3	.
COc1cc(SC)ccc1C(=O)OCC(=O)N1CCN(C(C)=O)CC1	11%	-19%	-2%	-13%	-11	-64*
COc1ccc(NC(=O)NCCCN2CCN(c3ccccc3F)CC2)cc1	-6%	-10%	-1%	i	34*	?
COc1ccc(N2CC(NC(=O)C(=O)c3c(C)[nH]c4ccccc34)CC2=O)cc1 (stereo not drawn)	3%	.	.	2%	-11	.
COc1ccccc1OCc1csc(N)n1	-16%	3%	0%	i	-6	9
O=C(NCCC1=CCCCC1)C1CCN(C(=O)c2ccc(Cl)cc2)CC1	-1%	34%	-1%	i	7	-131*
Cc1ccc(CNC(=O)C2CCN(Cc3nc(-c4cccc(Br)c4)oc3C)CC2)cc1	21%	.	.	i	3	.
O=C(NCC1CCCO1)c1sc2cc(Cl)ccc2c1Cl (stereo not drawn)	12%	10µM*	-1%	i	-16	19
CCn1c(N2CCN(S(=O)(=O)c3ccccc3C(F)(F)F)CC2)nc2ccccc21	5%[11.4 µM]	-35%	0%	-14%	32*	5
CCC(C)NCCOc1ccc(Br)cc1 (stereo not drawn)	2%	0%	0%	i	-5	-68*
COc1cc(C(=O)Nc2cccc(-c3nc4cc(C)cc(C)c4o3)c2)cc(OC)c1OC	11%	21%	0%	i	52*	41
CCOC(=O)c1ccc2[nH]c(C)c(C)c2c1	-14%	13µM*	.	-1%[57.5 µM]	-13	0
Cc1ccc(C(=O)NC(=S)Nc2cccnc2Cl)cc1	-48%	11µM*	0%	-25%	9	-13
COc1ccc(NS(=O)(=O)c2ccc(I)cc2)cc1N1CCN(C)CC1	-80%[56.9 µM]	.	.	.	.	.
O=C(c1ccccc1)c1ccccc1C(=O)N1CCCC1	14%	15%	.	18%	-3	-50*
CCOC(=O)N1CCN(C(=O)C[C@@H]2C[C@@]3(C(=O)OCC)CCC=C3N(Cc3cccc4ccccc34)C2=O)CC1	.	-11%	.	-33%	-3	3
COc1ccc(OCC(O)CN2CCc3ccccc3C2)cc1 (stereo not drawn)	8%	6%	0%	i	-16	-107*
SMILES	RGS4 inhibitor	BRCA1 expr act	B2AR arrestin	PTHR1 agonist	DRD3 agonist	DRD3 antagonist
Nc1nc(-c2ccc(F)cc2)cs1	-24%	67%	0%	i	-6	-16
Cc1ccc(S(=O)(=O)NC[C@H]2O[C@@H](n3ccc(N)nc3=O)[C@H](O)[C@@H]2O)s1	.	8%	.	0%	-11	-4
CCOc1ccc(NC(=O)CSC(N)=O)cc1	-51%	-15%	-1%	-9%[57.5 µM]	-5	-72*
Cc1cccc(C)c1C(O)c1ncc(-c2ccc(Cl)cc2)[nH]1 (stereo not drawn)	.	-14%	.	-4%	2	7
COc1ccc(NC(=S)NC(NC(=O)/C=C/c2ccccc2)C(Cl)(Cl)Cl)cc1 (stereo not drawn)	26%[11.4 µM]	-21%	0%	-2%	-7	-69*
O=C1C=CC(=O)N1CCCCCCN1C(=O)C=CC1=O	-140%	-85%	-1%	-43%	-14	-72*
COCCNCCOCCOc1ccc(Cl)c(C)c1	-31%	-9%	0%	-9%[57.5 µM]	-20	-52*
CCOc1ccccc1/C=C/c1onc(C)c1S(=O)(=O)N1CCC(C(=O)N(CC)CC)CC1	-15%	-41%	0%	-6%	-15	-19
CCn1ncc(/C=C/C(=O)Nc2c(C)nn(CC)c2C)c1C	15%	1%	-1%	i	3	23
COc1ccc(Cl)cc1NC(=O)NCCN1CCCCC1	-8%	-12%	0%	0%	-14	?
CC(=O)Nc1ccc(N=Cc2c(O)c(C(=O)Nc3ccccc3)cc3ccccc23)cc1	-35%	-52%	0%	-42%	2	11
CCOC(=O)c1cc(C#N)c(N2CCN(C)CC2)nc1-c1ccccc1	-8%	-15%	0%	0%	-23	-69*
O=[N+]([O-])c1ccccc1/C=C/CN1CCN(Cc2ccc3c(c2)OCO3)CC1	1%	-3%	-1%	-4%	-9	-79*
COc1cccc2oc(-c3ccco3)cc(=O)c12	?	44%	-1%	-35%	-7	-54*
CCOCCCN(C)C1CCN(C(=O)c2oc3ccccc3c2NC(=O)Cc2ccc(F)cc2)CC1	33%[11.4 µM]	2%	0%	i	-18	-71*
Cc1ccc(S(=O)(=O)CC(=O)Nc2ccc3nc(C)sc3c2)cc1	9%	0%	0%	-19%	1	2
CCCCOC(=O)c1cccc(NC(=O)/C=C/c2ccccc2Cl)c1	-1%	.	.	-44%	5	.
C/C=C(\C)CN1CCN(c2cc(C)ccc2C)CC1	13%	1%	0%	i	-38	-86*
CCn1c(-c2ccccn2)nc2cc(S(=O)(=O)N(C)C)ccc21	0%	?	-1%	i	14	-8
O=C(Nc1ccc(F)cc1Cl)c1ccc2c(=O)n3c(nc2c1)CCC3	-22%	?	0%	i	2	0
